Assay results: PubChem BioAssay
Unmarked numbers belong to inactive results. For some assays here: Entries with a potency or affinity are not part of this list. Active and inactive are the calls of the source. Unless noted, how the calls were made is not given here.

Experiments:
[1] = antimalarial activity against Dd2 strain (AID 2302;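 active means growth inhibition above 50% at the single 2 µM test dose, taken to imply half-maximal potency below 2 µM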;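 further: 0% = DMSO untreated growth and 100% = chloroquine plus artemisinin killed control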); settings: P. falciparum Dd2 in RBCs, LDH growth readout, 72 h; at 2 µM; active compounds read high
[2] = target: L-lactate dehydrogenase (Plasmodium falciparum (isolate CDC / Honduras)) (UniProt Q27743); assay: PfLDH activity inhibition – cell lysate, 3D7 strain, counter-screen for P. falciparum growth inhibition project (AID 2304);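 further: 0% = vehicle and 100% = reference inhibitor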; settings: P. falciparum 3D7 crude extract, LDH APAD/NBT absorbance; at 2 µM; active compounds read high
L-lactate dehydrogenase (Plasmodium falciparum (isolate CDC / Honduras)), sequence (Q27743 whole entry, looked up): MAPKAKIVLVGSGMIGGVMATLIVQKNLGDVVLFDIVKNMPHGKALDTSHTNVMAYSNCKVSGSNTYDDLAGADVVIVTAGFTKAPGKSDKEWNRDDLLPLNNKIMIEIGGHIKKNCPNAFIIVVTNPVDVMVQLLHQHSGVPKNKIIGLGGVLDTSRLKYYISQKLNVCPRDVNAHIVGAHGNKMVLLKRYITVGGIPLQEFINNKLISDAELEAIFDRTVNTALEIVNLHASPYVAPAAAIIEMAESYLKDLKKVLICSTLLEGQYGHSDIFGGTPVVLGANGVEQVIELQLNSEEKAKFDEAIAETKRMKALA

[3] = inhibition of 3D7 malaria parasite growth – strain 3D7 (AID 2306);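 further: 0% = DMSO wells and 100% = chloroquine plus artemisinin control wells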; settings: P. falciparum 3D7 erythrocytic growth, LDH absorbance, 72 h; at 2 µM; active compounds read high
[4] = target: Calcium-dependent protein kinase 1 (Plasmodium falciparum (isolate 3D7)) (UniProt P62344); assay: PfCDPK1 kinase inhibitors, biochemical, TCAMS library (AID 1159585; cut-off not given, nearly all actives have IC50 up to about 0.98 µM;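 further: inhibitors leave more ATP so luminescence rises with inhibition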); settings: recombinant PfCDPK1, Kinase-Glo ATP depletion luminescence
Calcium-dependent protein kinase 1 (Plasmodium falciparum (isolate 3D7)), sequence (P62344 whole entry, looked up): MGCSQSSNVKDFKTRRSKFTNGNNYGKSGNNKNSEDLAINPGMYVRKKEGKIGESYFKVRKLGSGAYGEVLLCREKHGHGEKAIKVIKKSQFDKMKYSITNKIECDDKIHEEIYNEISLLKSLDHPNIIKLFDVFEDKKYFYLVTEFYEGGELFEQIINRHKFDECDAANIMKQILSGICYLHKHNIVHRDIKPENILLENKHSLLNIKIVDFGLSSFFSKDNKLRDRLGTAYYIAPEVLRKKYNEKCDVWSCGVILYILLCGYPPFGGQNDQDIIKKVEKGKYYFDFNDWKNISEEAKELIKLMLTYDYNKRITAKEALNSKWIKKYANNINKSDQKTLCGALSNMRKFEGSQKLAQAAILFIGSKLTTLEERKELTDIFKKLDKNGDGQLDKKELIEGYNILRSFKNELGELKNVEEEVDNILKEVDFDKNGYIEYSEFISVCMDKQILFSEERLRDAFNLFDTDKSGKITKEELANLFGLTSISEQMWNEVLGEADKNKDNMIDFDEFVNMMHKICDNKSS

[5] = target: Plasmodium falciparum protein kinase 6 (PK6, PF3D7_1337100) (UniProt Q8IDW1); assay: PfPK6 kinase inhibitors, biochemical, TCAMS library (AID 1159586); settings: recombinant PfPK6, Kinase-Glo ATP depletion luminescence
Plasmodium falciparum protein kinase 6 (PK6, PF3D7_1337100), sequence (Q8IDW1 1-305): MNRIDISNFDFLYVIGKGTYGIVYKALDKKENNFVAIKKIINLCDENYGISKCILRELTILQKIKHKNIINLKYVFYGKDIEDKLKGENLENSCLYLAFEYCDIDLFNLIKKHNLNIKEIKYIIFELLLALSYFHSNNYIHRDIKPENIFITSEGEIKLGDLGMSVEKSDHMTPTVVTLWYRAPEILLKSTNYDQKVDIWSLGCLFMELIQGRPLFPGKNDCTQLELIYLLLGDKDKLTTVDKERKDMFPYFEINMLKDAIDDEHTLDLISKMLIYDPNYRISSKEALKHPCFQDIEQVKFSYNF

[6] = target: Protein kinase 7 (PK7), Plasmodium falciparum 3D7 (PF3D7_0213400) (UniProt Q7YTF7); assay: inhibition of Plasmodium PK7 catalytic activity – biochemical, TCAMS antimalarial set, Kinase-Glo luminescence (AID 1159587); settings: recombinant PfPK7, Kinase-Glo ATP depletion luminescence
Protein kinase 7 (PK7), Plasmodium falciparum 3D7 (PF3D7_0213400), sequence (Q7YTF7 1-343): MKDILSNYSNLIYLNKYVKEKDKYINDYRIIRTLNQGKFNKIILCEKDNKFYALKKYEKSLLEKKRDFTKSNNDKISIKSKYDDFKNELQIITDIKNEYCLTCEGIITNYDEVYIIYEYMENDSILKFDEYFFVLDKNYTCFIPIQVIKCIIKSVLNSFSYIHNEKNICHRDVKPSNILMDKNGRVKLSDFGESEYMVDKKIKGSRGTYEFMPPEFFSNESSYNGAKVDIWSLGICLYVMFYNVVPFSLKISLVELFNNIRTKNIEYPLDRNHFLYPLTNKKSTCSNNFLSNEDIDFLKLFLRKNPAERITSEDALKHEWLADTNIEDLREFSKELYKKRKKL

[7] = target: Calcium-dependent protein kinase 4 (Plasmodium falciparum (isolate 3D7)) (UniProt Q8IBS5); assay: PfCDPK4 kinase inhibitors, biochemical, TCAMS library (AID 1159588; cut-off not given, nearly all actives have IC50 up to about 0.91 µM); settings: recombinant PfCDPK4, Kinase-Glo ATP depletion luminescence
Calcium-dependent protein kinase 4 (Plasmodium falciparum (isolate 3D7)), sequence (Q8IBS5 whole entry, looked up): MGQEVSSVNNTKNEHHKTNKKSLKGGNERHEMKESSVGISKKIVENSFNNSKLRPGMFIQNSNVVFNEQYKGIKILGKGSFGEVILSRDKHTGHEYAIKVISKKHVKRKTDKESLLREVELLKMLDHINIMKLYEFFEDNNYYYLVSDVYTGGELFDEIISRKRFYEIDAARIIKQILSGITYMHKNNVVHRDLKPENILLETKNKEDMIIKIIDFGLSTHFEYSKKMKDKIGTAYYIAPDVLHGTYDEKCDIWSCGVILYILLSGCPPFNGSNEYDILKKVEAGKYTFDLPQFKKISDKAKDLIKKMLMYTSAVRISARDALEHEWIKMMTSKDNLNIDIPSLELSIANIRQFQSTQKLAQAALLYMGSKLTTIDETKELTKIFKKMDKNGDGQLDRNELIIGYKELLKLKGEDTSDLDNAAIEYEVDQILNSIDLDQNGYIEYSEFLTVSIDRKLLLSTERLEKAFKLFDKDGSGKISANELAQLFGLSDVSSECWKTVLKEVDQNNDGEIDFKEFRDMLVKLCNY

[8] = human hepatoma cell viability loss – ATP luminescence, cytotoxicity control for P. falciparum antimalarial project, primary screen (AID 2303;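 active means inhibition above 50%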;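 further: 0% = DMSO wells and 100% = digitonin-killed cells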); settings: HepG2 viability, 24-48 h, at 10 µM, active compounds read high

SMILES | growth inhibition [1] | inhibition [2] | growth inhibition [3] | outcome [4] | outcome [5] | outcome [6] | outcome [7] | inhibition [8]
Nc1nc(N)c2c(Sc3ccc(F)cc3)cccc2n1 | -3% | 3% | 88% (active) | inactive | inactive | inactive | inactive | –
O=C(/C=C/c1ccc(Cl)c(Cl)c1)NC1CCC(CN2CCC(Cc3c[nH]c4ccccc34)CC2)CC1 (centres undefined) | 9% | -7% | 101% (active) | inactive | inactive | inactive | inactive | 25%
c1cc2nc(CCCc3nc4ccc(C5=N[C@H]6CCCC[C@H]6N5)cc4[nH]3)[nH]c2cc1C1=N[C@@H]2CCCC[C@@H]2N1 | 84% (active) | -2% | 85% (active) | inactive | inactive | inactive | inactive | 10%
CCCCNCCOc1ccc(-c2nc(-c3ccccc3)c(-c3ccccc3)[nH]2)cc1 | 34% | -5% | 100% (active) | inactive | inactive | inactive | inactive | –
Cc1cc(=O)c(-c2ccc(Oc3ccc(OC(F)(F)F)cc3)cc2)c(C)[nH]1 | 61% (active) | 0% | 93% (active) | inactive | inactive | inactive | inactive | –
CCCCN(CCCC)CCCN(CCCN(CCCC)CCCC)c1cc(C)nc(Nc2ccc(Cl)cc2)n1 | 99% (active) | 0% | 101% (active) | inactive | inactive | inactive | inactive | –
CCN(c1ccc(O)c(CN2CCCCC2)c1)c1ccc([N+](=O)[O-])cn1 | 64% (active) | 2% | 94% (active) | inactive | inactive | inactive | inactive | –
Cn1c(NC(=O)C2CCC(CNC(=O)c3ccc(O)c(-c4cccc([N+](=O)[O-])c4)c3)CC2)nc2ccccc21 (centres undefined) | 97% (active) | -5% | 95% (active) | inactive | inactive | inactive | inactive | 6%
CCOc1cc(C)ccc1C1CCN(CCCCNC(=O)c2cccc(-c3ccc(C(F)(F)F)cc3)c2)CC1 | 55% (active) | 2% | 99% (active) | inactive | inactive | inactive | inactive | 39%
CC(C)(C)NCCN(Cc1ccc(-c2ccc(C(F)(F)F)cc2)cc1)C(=O)Cn1c(CCc2cccc(F)c2F)nc(=O)c2c1CCC2 | 48% | 6% | 95% (active) | inactive | inactive | inactive | inactive | 6%
COc1ccc(Cc2c(Cl)nc3nc(N)nc(N)c3c2C)c(OC)c1OC | -3% | -2% | 98% (active) | inactive | inactive | inactive | inactive | –
COc1cc2c(cc1OC)C(C)(C)CN1Cc3c(c(CO)c(OC)c(OC)c3OC)CC21 (centres undefined) | 9% | 2% | 95% (active) | inactive | inactive | inactive | inactive | –
CCc1cc2c(cc1CC)CC(NC[C@@H](O)c1ccc(O)c3[nH]c(=O)ccc13)C2 | 9% | -4% | 101% (active) | inactive | inactive | inactive | inactive | -3%
Cc1cccc2[nH]c(-c3cccc(-c4cccc(NC(=O)c5ccc(C(N)=O)cc5)c4)c3)nc12 | 34% | 0% | 101% (active) | inactive | inactive | inactive | inactive | 25%
NC(=O)c1c(Cl)nc2ccccc2c1Cl | -2% | -2% | 91% (active) | inactive | inactive | inactive | inactive | 2%
COc1cc(CCNC(=O)Cc2ccc3ccccc3c2)ccc1OCc1ccccc1 | 61% (active) | 2% | 93% (active) | inactive | inactive | inactive | inactive | –
COc1cc2c(cc1OC)CN(c1cc(N)c3cc(OC)c(OC)cc3n1)CC2 | 99% (active) | -3% | 100% (active) | inactive | inactive | inactive | inactive | 23%
CC(C)c1ccc(O)cc1Nc1ccnc2ccc(C(F)(F)F)cc12 | 90% (active) | -6% | 97% (active) | inactive | inactive | inactive | inactive | 6%
N#Cc1cc(C(=O)Nc2ccccc2)c(N)nc1SCC(=O)NC(c1ccccc1)c1cccs1 (centres undefined) | 100% (active) | -1% | 98% (active) | inactive | inactive | inactive | inactive | 34%
CC(C)(C)OC(=O)N[C@@H](CS(=O)(=O)CCN=C(N)COCc1ccccc1)C(=O)OC(C)(C)C | 76% (active) | 4% | 88% (active) | inactive | inactive | inactive | inactive | –

SMILES | growth inhibition [1] | inhibition [2] | growth inhibition [3] | outcome [4] | outcome [5] | outcome [6] | outcome [7] | inhibition [8]
CN(C)CCCN1C(=O)c2[nH]nc(-c3ccc(Cl)cc3O)c2C1c1ccc(Cl)cc1 (centres undefined) | 15% | 4% | 99% (active) | inactive | inactive | inactive | inactive | 57% (active)
CCCCCCCN1CC[C@H](CC(=O)Nc2ccnc3ccc(OC)cc23)[C@@H](CC)C1 | 75% (active) | -4% | 101% (active) | inactive | inactive | inactive | inactive | 14%
Nc1nc(N)c2c(ccc3c2ccn3Cc2cccc(F)c2)n1 | 99% (active) | -6% | 101% (active) | inactive | inactive | inactive | inactive | –
COCCN1CCN(Cc2ccc(-c3cccc(-c4nc5ccccc5[nH]4)c3)cc2)CC1 | 10% | 0% | 93% (active) | inactive | inactive | inactive | inactive | 32%
CCCCCCn1ccc2c3c(N)nc(N)nc3ccc21 | 91% (active) | 0% | 99% (active) | inactive | inactive | inactive | inactive | –
Nc1nc(N)c2c(ccc3[nH]c(-c4ccccc4Cl)nc32)n1 | 101% (active) | -1% | 101% (active) | inactive | inactive | inactive | inactive | –
CCCCCCn1c2c(c(=N)c3c1CCC3)CCC2 | 83% (active) | -3% | 97% (active) | inactive | inactive | inactive | inactive | 32%
C(=Cc1ccccc1)C=NNc1ccnc2ccccc12 | 100% (active) | 5% | 100% (active) | inactive | inactive | inactive | inactive | 24%
O=c1c2ccc(Sc3ccccn3)cc2n(-c2ccccc2)c2cc(Sc3ccccn3)ccc12 | 70% (active) | -3% | 89% (active) | inactive | inactive | inactive | inactive | –
C=CCNC(=O)C(C)c1ccc2cc(OC)ccc2c1 (centres undefined) | 90% (active) | 1% | 92% (active) | inactive | inactive | inactive | inactive | 4%
Cc1cc(=O)c(-c2ccc(OCc3ccc(Cl)cc3)cc2)c(C)[nH]1 | 76% (active) | -1% | 93% (active) | inactive | inactive | inactive | inactive | –
CC(=NNC(=S)NCc1ccco1)c1ccccn1 | 100% (active) | -6% | 99% (active) | inactive | inactive | inactive | inactive | –
COc1ccc2nccc([C@@H](O)CN3CCC(NC(=O)c4cccc(-c5cc(C)no5)c4)CC3)c2c1 | 89% (active) | 1% | 93% (active) | inactive | inactive | inactive | inactive | 19%
N#CCCN1CCN(Cc2cccc(-c3ccc(-c4nc5ccccc5[nH]4)cc3)c2)CC1 | 20% | -9% | 93% (active) | inactive | inactive | inactive | inactive | 18%
CC(=NNC(=S)NCCc1ccccn1)c1ccccn1 | 95% (active) | -3% | 100% (active) | inactive | inactive | inactive | inactive | –
Nc1nc(N)c2c(ccc3c2ccn3Cc2ccc(Br)cc2)n1 | 98% (active) | -13% | 101% (active) | inactive | inactive | inactive | inactive | –
CC(=O)Oc1c(Br)c(C)nc(C)c1-c1ccc(Oc2ccc(OC(F)(F)F)cc2)cc1 | 97% (active) | -4% | 98% (active) | inactive | inactive | inactive | inactive | –
Cc1nc2ccc(S(=O)(=O)Nc3ccc(C(=O)N[C@@H](CCC(=O)O)C(=O)O)cc3)cc2c(=O)[nH]1 | 2% | 7% | 94% (active) | inactive | inactive | inactive | inactive | –
CCc1ccc(Cc2cnc3nc(N)nc(N)c3c2C)cc1 | -1% | 0% | 97% (active) | inactive | inactive | inactive | inactive | –
CCCc1cc(Cc2cnc(N)nc2N)c2cccnc2c1OC | 3% | 2% | 98% (active) | inactive | inactive | inactive | inactive | –
